Results published in PubChem BioAssay (EPA / NIEHS).
Records with an inconclusive call do not appear. Calls of active or inactive are those of the source. How the source made its calls: active means hit-call score of the fitted dose curve at least 0.9, where 1 is the maximum; inconclusive means response in the unintended direction; inactive means score below 0.9.

Target: Estrogen receptor (Homo sapiens) + Estrogen receptor beta (Homo sapiens) (UniProt P03372+Q92731)
Assay: OT_ER_ERaERb_0480: Odyssey Thera (OT) 8-hour HEK293T Protein-Complementation Assay for Estrogen Receptor-alpha/-beta Heterodimer (AID 2283352)
Experimental: OT_ER_ERaERb_0480 is a cell-based assay that uses HEK293T, a human kidney cell line, with measurements taken at 8 hours after chemical dosing in a 384-well plate.OT_ER_ERaERb_0480 is one of one assay component(s) measured or calculated from the OT_ER_ERaERb_0480 assay. It is designed to make measurements of protein fragment complementation, a form of binding reporter, as detected with fluorescence intensity signals by Protein-fragment Complementation technology.Data from the assay component OT_ER_ERaERb_0480 was analyzed into 1 assay endpoint. This assay endpoint, OT_ER_ERaERb_0480, was analyzed in the positive analysis fitting direction relative to DMSO as the negative control and baseline of activity. Using a type of binding reporter, measures of receptor for gain-of-signal activity can be used to understand the binding at the pathway-level as they relate to the gene ESR1 and ESR2. Furthermore, this assay endpoint can be referred to as a primary readout, because the performed assay has only produced 1 assay endpoint. To generalize the intended target to other relatable targets, this assay endpoint is annotated to the nuclear receptor intended target family, where the subfamily is steroidal.
Protein-fragment complementation assay, or PCA, is a method for the identification and quantification of protein-protein interactions. In the PCA, the proteins of interest ("bait" and "prey") are each covalently linked to fragments of a third protein (e.g. DHFR, which acts as a "reporter"). Interaction between the bait and the prey proteins brings the fragments of the reporter protein in close proximity to allow them to form a functional reporter protein whose activity can be measured. […] Fluorescent signal in the basal state of the assay is very low and is primarily punctuate and cytoplasmic. Modulation of this assay is quantified as an increase in mean fluorescence intensity in the nucleus (for agonists) or in the nucleus and cytoplasm (antagonists) relative to vehicle controls, and can be quantified on a high content imaging device or a laser scanning cytometer. The latter instrument is favored for this assay because of the rapid mode of data acquisition, the ability to acquire data from the entire cell population in a well (as opposed to a fraction of the well on the high content devices) and the larger dynamic range typically achieved with this instrument. To assess sensitivity of the ER alpha/ER beta LBD assay to ligand, cells were treated with the ER agonist 17- beta-estradiol (E2) in 10-point concentration- response format for 8 hours and monitored response on a laser scanning plate cytometer (Acumen eX3; TTP Lab Tech).

Estrogen receptor (Homo sapiens) + Estrogen receptor beta (Homo sapiens), sequence (P03372 whole entry, looked up): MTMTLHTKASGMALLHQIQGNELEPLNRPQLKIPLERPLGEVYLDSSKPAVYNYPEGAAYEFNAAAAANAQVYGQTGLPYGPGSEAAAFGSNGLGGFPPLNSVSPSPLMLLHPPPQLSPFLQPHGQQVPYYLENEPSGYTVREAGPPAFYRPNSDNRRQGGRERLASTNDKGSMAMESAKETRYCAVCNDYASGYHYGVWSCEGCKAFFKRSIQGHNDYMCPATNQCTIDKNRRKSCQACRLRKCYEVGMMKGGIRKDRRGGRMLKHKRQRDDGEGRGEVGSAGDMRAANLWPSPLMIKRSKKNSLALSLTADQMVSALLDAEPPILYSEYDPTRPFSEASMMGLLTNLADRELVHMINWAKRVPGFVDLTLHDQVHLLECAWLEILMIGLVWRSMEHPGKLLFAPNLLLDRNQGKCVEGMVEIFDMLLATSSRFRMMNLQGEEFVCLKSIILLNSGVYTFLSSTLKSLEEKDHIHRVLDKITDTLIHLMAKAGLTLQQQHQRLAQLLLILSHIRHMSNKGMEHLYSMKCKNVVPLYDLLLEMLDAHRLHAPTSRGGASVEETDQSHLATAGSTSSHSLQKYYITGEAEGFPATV
Estrogen receptor (Homo sapiens) + Estrogen receptor beta (Homo sapiens), sequence (Q92731 whole entry, looked up): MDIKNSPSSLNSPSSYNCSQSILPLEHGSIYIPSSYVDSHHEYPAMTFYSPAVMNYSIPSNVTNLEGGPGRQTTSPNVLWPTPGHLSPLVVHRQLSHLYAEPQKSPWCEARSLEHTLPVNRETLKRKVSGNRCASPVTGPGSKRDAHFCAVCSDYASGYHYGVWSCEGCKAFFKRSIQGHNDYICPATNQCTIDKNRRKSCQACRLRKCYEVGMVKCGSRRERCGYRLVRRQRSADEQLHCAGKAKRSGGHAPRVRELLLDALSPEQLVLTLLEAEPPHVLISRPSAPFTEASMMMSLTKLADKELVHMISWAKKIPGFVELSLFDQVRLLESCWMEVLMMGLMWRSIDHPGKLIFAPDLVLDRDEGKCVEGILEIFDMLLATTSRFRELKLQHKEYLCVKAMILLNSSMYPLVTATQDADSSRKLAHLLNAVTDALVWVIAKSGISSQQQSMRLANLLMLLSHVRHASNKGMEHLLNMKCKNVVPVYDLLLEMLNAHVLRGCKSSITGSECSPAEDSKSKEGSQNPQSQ

outcome, inactive:
Cc1ccc(S)cc1, CCCCCCCCC=O, C=C(C)C(=O)O, NC(=O)Nc1ccc(Cl)cc1, CCCCCCCCC, CC(=O)OCCOC(C)=O, CC1COc2ccccc2N1C(=O)C(Cl)Cl (centres undefined), CCCCCCCCCCCCCC(=O)O, CCC/C=C/C=O, OCCN1CCNCC1, OCCOCCOCCOCCO, CCCCOCCOCCOCCOCCO, O=C1c2ccccc2C(=O)N1SC1CCCCC1, c1ccc(CCCc2ccccn2)cc1, CC(C)(N)CO, CCCCCCCCCC=O

AC50, active:
CCN(CC)c1ccc2c(-c3ccccc3C(=O)O)c3ccc(=[N+](CC)CC)cc-3oc2c1 12 µM, CCCCc1ccc(N)cc1 50 µM, CC(C)c1cccc(O)c1 52 µM
